In all, about 48,000 compounds went through this assay and about 13,000 (27%) showed an effect of 50% or more. This is one part of the list.

For this assay, the system named is Wolbachia pipientis. The experiment in a line: Anti-Wolbachia Cell-Based Screen. In kind it is functional. Further details: scale not given: in the data most compounds retested in dose-response had high values. Conditions: 5 µM.
With `CCc1cc(C(F)(F)F)c2c(C)nn(CC(=O)O)c2n1`, the “Percent Effect” value is on record as -1.783%.
Then `Cc1ccnc(OC[C@@]23CCO[C@@H]2CCN(S(C)(=O)=O)C3)n1`, with 3.207%.
To `Nc1nc2nc(C3CCCN(C(=O)c4cscn4)C3)ccc2s1` (configuration not stated) belongs -1.798%; to `CCN1CCC(N2C[C@H]3OC(=O)N(CCc4cccc(Cl)c4)[C@H]3C2)CC1`, -15.6%.
To `Cc1ccc(N2CCCC(N(C)Cc3noc(C4CC4)n3)C2)nn1` (configuration not stated) belongs -34.27%; to `NC(=O)N1CCCC(c2nc(-c3cccnn3)no2)C1` (configuration not stated), -17.63%; to `O=C(c1cc(-n2cccn2)ccn1)N1CCOc2ncccc21`, -22.54%.
As for `Cn1ccnc1CN1CCN(Cc2cc(-c3ccccc3)no2)CC1`, the “Percent Effect” value is given as 10.9%.
`O=C(O)c1nn(CC2CC2)c2c1CN(S(=O)(=O)c1cccnc1)CC2`: the “Percent Effect” value is on record as -14.04%.
Then `CSc1ccccc1NC(=O)CCC(=O)N(C)C1CCN(C)CC1`, with 6.723%; and `Cc1cccc(CN2CCc3ncnc(N4CCOCC4)c3CC2)n1.O=C(O)C(F)(F)F`, with -7.957%; and `O=C(O)c1cc(S(=O)(=O)Nc2cccc(F)c2F)cc2c1OCCO2`, with 134.3%.
With `CCN(CC(=O)NC)C(=O)Cc1csc(C(C)C)n1`, the “Percent Effect” value is reported as -3.04%.
`CC(C)NC(=O)N1CCC2(CC1)[C@@H]1CN(C(=O)N(C)C)C[C@@H]1C(=O)N2C`: the “Percent Effect” value was -31.71%.
Then `CC(C)CS(=O)(=O)N1C[C@H]2C[C@H](C(=O)N3CCN(C)CC3)[C@@H](C1)O2.O=C(O)C(F)(F)F`, with 100.5%.
For `CCCc1nc(N(C)CCc2noc(C(C)C)n2)c2cnn(C)c2n1`, the “Percent Effect” value was 13.53%.
Consider `Cc1cc(N2CCOC(C(F)(F)F)C2)nc(-c2ccccc2)n1` (configuration not stated), for which the “Percent Effect” value is reported as 4.501%.
Take `Cc1nn2cccnc2c1C(=O)NCc1ccccc1OCC1CC1`: the “Percent Effect” value is 6.014%.
Then `COC[C@@]12CC[C@@H](N3CCOCC3)C[C@H]1CCN(c1cc(C)ccn1)C2`, with -3.135%; and `Cn1ccc(C(=O)Nc2nnc(-c3ccccn3)[nH]2)cc1=O`, with -6.589%.
To `Cn1cc(CNC2CCCN(Cc3noc(C4CC4)n3)C2)cn1` (configuration not stated) belongs -8.767%; to `CNc1cc2c(nn1)CCN(C(=O)c1coc(Br)c1)C2`, 117.2%; to `CN1CCN(C2CCN(C(C(N)=O)c3ccccc3)CC2)C1=O` (configuration not stated), -3.145%.
For `CCCc1n[nH]c(C2CN(C(=O)c3ccc4c(c3)COC4)CCO2)n1` (configuration not stated), the “Percent Effect” value was 124.9%.
To `O=C(NCC1CCCN1CCc1ccccc1)NCC1(O)CCC1` (configuration not stated) belongs 3.682%.
Regarding `COc1ccc(CNCC2CC2)cc1F`, the “Percent Effect” value worked out at 0.5807%.
Then `CC(C)O[C@H]1CN(C(=O)CCN2CCCCO2)C[C@@H]1O`, with -9.995%; and `CCOC(=O)[C@H]1[C@@H](O)C(=O)N(C)C12CCN(C(=O)C(CC)CC)CC2`, with 87.69%; and `CCOC(C)c1noc(CN2CCNCC2)n1` (configuration not stated), with -2.697%.
To `CCOCCOC(C)C(=O)NCc1ccc(N2CCCCC2)cc1` (configuration not stated) belongs -8.198%; to `O=C(N1CCOCC1)N1C(CN2CCOCC2)[C@]2(O)CC[C@H]1CC2` (some centres not stated), 118.3%; to `Cc1ccc(C(O)CNC(=O)NCc2nc(C)cs2)cc1` (configuration not stated), -27.45%.
`CN1CSC[C@H]1C(=O)N1CCC(CCc2ccccc2)CC1`: the “Percent Effect” value is on record as -22.77%.
Turning to `Cc1nn(C)c(C)c1OCC(=O)NCc1cccc(C(=O)O)c1`, the “Percent Effect” value is listed as 4.585%.
Turning to `COc1ccnc(N(C)Cc2ccccc2OC(F)(F)F)n1`, the “Percent Effect” value worked out at -0.2691%.
As to `Cc1ccccc1C1CCCN1Cc1ccc(S(=O)(=O)N(C)C)o1` (configuration not stated), the “Percent Effect” value worked out at 160.2%.
Then `c1ccc2c(Cc3nnc([C@H]4CCN(C5CCC5)C4)o3)c[nH]c2c1`, with -3.783%; and `CC(C)Oc1ccc(Cl)c(C(=O)N2CCN(CCO)CC2)n1`, with 76.59%.
To `CCOc1ccccc1C(CC(=O)Nc1nc(C)cs1)NC(C)=O` (configuration not stated) belongs 0.8837%.
Then `CNc1ccnc(NCCSc2nccn2C)n1`, with 3.348%.
On to `Cc1nc(C)n(CC2CCCN(CCCOc3ccc(F)cc3)C2)n1` (configuration not stated), for which the “Percent Effect” value is 86.71%.
To `Cl.Cl.Cl.c1cnc(NCc2cncc3c2CCN(Cc2cccnc2)C3)nc1` belongs 11.16%; to `COCC(=O)N1CCc2c(CNS(C)(=O)=O)n[nH]c2C1`, 5.679%.
To `Cc1ccsc1CNC(=O)CC1CN(C(=O)OC(C)(C)C)C1` belongs -25.18%.
Turning to `CN1CCOC(CNCc2nc(-c3ccccc3)cs2)C1` (configuration not stated), the “Percent Effect” value is given as 5.622%.
To `CC(O)(CN1CCN(CCO)CC1)c1cccc(C(F)(F)F)c1` (configuration not stated) belongs 117%; to `CCN(C1CCS(=O)(=O)C1)S(=O)(=O)c1cccc2cc(C)cnc12` (configuration not stated), 2.36%; to `CC(NC(=O)N1CCc2sccc2C1)c1nncn1C` (configuration not stated), 8.221%.
Then `CS(=O)(=O)N1C[C@@H](Oc2ccccn2)[C@H]2OCCC[C@H]21.O=C(O)C(F)(F)F`, with 12.05%; and `CN(C)S(=O)(=O)N1C[C@@H]2CC[C@H](C1)N(Cc1ccc3nsnc3c1)C2`, with 4.433%.
To `COC(=O)C(C)(C)NC(=O)c1cnc(C(C)(C)C)s1` belongs -1.472%.
As for `Cc1cnc(N2CCc3c(CNc4ccnc(C)n4)cncc3C2)nc1.Cl`, the “Percent Effect” value is reported as 94.65%.
Regarding `Cc1cccc(CN2C[C@H]3C[C@H](C(=O)NCc4cccnc4)[C@@H](C2)O3)c1.O=C(O)C(F)(F)F.O=C(O)C(F)(F)F`, the “Percent Effect” value was -0.193%.
Consider `O=C(NCc1ccncc1)N(Cc1ccc(F)cc1F)C1CC1`, for which the “Percent Effect” value is -2.267%.
As for `O=C(NCCn1ccnc1)N1CCN(Cc2ccsc2)CC1`, the “Percent Effect” value turned out to be 102.5%.
`Cc1ncc(CN(C)C)c(C2CCCN2c2ncccn2)n1` (configuration not stated): the “Percent Effect” value came to 117.1%.
Then `Cc1nonc1N1CCN(Cc2nc(CC3CC3)no2)CC1`, with -9.131%; and `O=C(NCc1ccco1)[C@@]12CCO[C@@H]1CCN(Cc1ccccn1)C2.O=C(O)C(F)(F)F.O=C(O)C(F)(F)F`, with -8.079%; and `CCc1nc(NC2CCN(CC(=O)NC3CC3)CC2)c2cnn(C)c2n1`, with 85.47%.
To `CCCN1CCN(C(=O)c2cccnc2)CC1` belongs 10.45%; to `Cc1ccc(N2CCCc3sc(C(=O)NCc4ccc(C)o4)nc32)nn1`, -0.9915%.
`Cc1nn(C)c2ncnc(N3CCCC(OCc4ccccn4)C3)c12` (configuration not stated): the “Percent Effect” value is -6.916%.

The values are drawn from ChEMBL document CHEMBL3988442, “University of Dundee, Small-Polar-MMV Screening Library” (2021).
